Laboratory results reported in the supplement of paper PMC10646978.
± gives the standard deviation.

Legend:
Conditions in all cases: modulator concentration 10 µM
[1] = tested on: RAW-Dual (murine macrophage reporter line); assay: NF-kB reporter (SEAP) activity fold change vs agonist alone; higher = enhanced NF-kB activity
Outline: (§1)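 Overnight stimulation with a PRR agonist followed pre-incubation for 1 hour at 37 °C with compound at 10 μM final. This was done in RAW-Dual murine macrophage reporter cells seeded at 50 000 per well in 384-well plates. NF-κB (SEAP, QUANTI-Blue absorbance at 620 nm) and IRF (Lucia luciferase, QUANTI-Luc luminescence) were read from the supernatant. Each reporter's fold change relative to the mean agonist-only control on the same plate was averaged over replicate plates.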

[2] = tested on: RAW-Dual (murine macrophage reporter line); assay: IRF reporter (Lucia luciferase) activity fold change vs agonist alone; higher = enhanced IRF activity
Outline: as §1

[3] = tested on: RAW-Dual (murine macrophage reporter line); assay: viability score (confluency relative to resting cells, overnight) (fraction); higher = more viable, active = viable (0.7 or more)
Outline: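 RAW-Dual macrophages in 384-well plates were treated overnight with compound at 10 μM final. IncuCyte imaging recorded confluency, and IncuCyte software built two confluency masks across every imaged well. The viability score expresses confluency relative to resting cells and was judged against a cutoff, which a compound met only if both masks exceeded 70% of resting cells.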

[4] = agonist: CpG ODN 1826 0.5 ug/mL

Compound	NF-kB reporter [1, 4]	NF-kB reporter ([1]; agonist: LPS 0.1 ug/mL)	NF-kB reporter ([1]; agonist: MPLA […])	IRF reporter ([2]; agonist: 3'3'-cGAMP 10 ug/mL)	IRF reporter ([2]; agonist: LPS 0.1 ug/mL)	IRF reporter ([2]; agonist: MPLA […])	viability score [3]
COc1cc2c(c(OC)c1OC)-c1ccc(O)c(=O)cc1C(NC(C)=O)CC2 (configuration not stated)	2.16 ± 0.12	1.27 ± 0.084	1.52 ± 0.16	0.705 ± 0.024	1.26 ± 0.082	1.08 ± 0.19	0.754 (active)
CCC1CN2CCC1CC2C(O)c1ccnc2ccc(OC)cc12 (configuration not stated)	1.05 ± 0.25	1.16 ± 0.066	1.1 ± 0.08	0.565 ± 0.021	1.21 ± 0.17	1.33 ± 0.26	0.983 (active)
CC(=O)CC(c1ccccc1)c1c(OC(C)=O)c2ccccc2oc1=O (configuration not stated)	0.865 ± 0.059	0.925 ± 0.11	0.779 ± 0.1	0.908 ± 0.03	1.3 ± 0.1	1.14 ± 0.19	1 (active)
Cc1cccc(COc2ccc(C=C3C(=O)NC(=S)NC3=O)cc2)c1	0.855 ± 0.07	0.875 ± 0.047	1.14 ± 0.099	0.844 ± 0.056	0.992 ± 0.093	0.969 ± 0.12	0.981 (active)
COc1ccc(CCNCc2cccc3ccccc23)cc1OC	0.222 ± 0.016	0.82 ± 0.059	0.867 ± 0.058	0.872 ± 0.047	1.32 ± 0.093	1.44 ± 0.14	0.947 (active)
NC(=O)CN1CC(O)CC1=O (configuration not stated)	1.04 ± 0.079	1.04 ± 0.051	1 ± 0.03	0.961 ± 0.081	1.02 ± 0.082	0.954 ± 0.097	0.996 (active)
NNC(=O)c1ccccc1	1.06 ± 0.088	1.05 ± 0.082	1.02 ± 0.022	0.929 ± 0.086	0.914 ± 0.15	0.931 ± 0.12	1 (active)
CCN(CC)CCNC(=O)C(O)(c1ccccc1)c1ccccc1	0.873 ± 0.071	0.937 ± 0.066	0.964 ± 0.038	0.968 ± 0.076	0.991 ± 0.17	0.923 ± 0.23	0.998 (active)
O=C1NC(=O)N(c2ccccc2F)C(=O)C1=Cc1ccc(OCc2ccc([N+](=O)[O-])cc2)c(Cl)c1	0.917 ± 0.072	1.03 ± 0.068	0.894 ± 0.057	0.916 ± 0.049	1.22 ± 0.15	1.02 ± 0.065	1.01 (active)
Cl.Clc1ccc(C(OCCN2CCCCC2)c2ccccc2)cc1 (configuration not stated)	0.656 ± 0.26	0.756 ± 0.051	0.721 ± 0.049	0.543 ± 0.023	1.25 ± 0.15	1.24 ± 0.14	0.652 (inactive)
COc1ccc(CCNCc2ccc(OC)c(OC)c2OC)cc1OC	1.01 ± 0.11	0.876 ± 0.14	0.942 ± 0.052	0.927 ± 0.16	1.01 ± 0.044	0.997 ± 0.11	0.998 (active)
